Data as given in PubChem BioAssay AID652106 (National Center for Advancing Translational Sciences (NCATS), 2013).
In all, about 370,000 compounds went through this assay and about 500 (0.14%) were called active. Another 2% or so got no clear call; they are omitted. Shown is part of a subset that was picked to be rich in actives. Values without a mark were called inactive. The call rests on the fitted dose curve; in most records, active means well fitted activation curve with a large enough effect; inconclusive means small, poorly fitted or top-dose-only effect; inactive means no such curve, though single readings can be large or run the other way.

Test: qHTS of alpha-syn Inhibitors; further: nearly all actives have a fitted effect of over 65% in size; on growth rescue (activation): % of control where 0% means no effect
Conditions: Yeast expressing alpha-synuclein, BacTiter-Glo, 24 h; Potency: growth rescue; series mostly up to 46.1 µM; growth rescue (activation): at the top concentration
Text: The goal of this project is to identify new chemical probes capable of reversing the toxicity associated with the Parkinson disease-related protein, alpha-synuclein. Compounds will be selected on their ability to restore growth in yeast cells expressing toxic levels of alpha-synuclein. These compounds will provide a complementary approach to deciphering the tangled mechanisms of toxicity and protection that we have uncovered through genome-wide genetic screens and are beginning to uncover in a large-scale proteomics analysis with mass spectroscopy. To this end, a miniaturized assay was developed to be screened against the Molecular Libraries Small Molecule Repository (MLSMR) to discover alpha-synuclein inhibitors. Please note that in the set-up this yeast-based assay compounds that inhibit as alpha-syn, have a read-out as activators. NIH Chemical Genomics Center [NCGC] NIH Molecular Libraries Probe Centers Network [MLPCN] MLPCN Grant: NS060957 Assay Submitter (PI): Susan Lindquist, Whitehead Institute/MIT
Dispense 2.5 microL yeast galactose medium per 1536-well plate, pin compound, dispense 2.5 microL alpha-synuclein expressing yeast in galactose medium at OD600=0.02 (pregrown in raffinose medium to mid-log phase) per well, incubate for 24 hr at 30 deg C, and cell growth will be measured using 5 microL of Bactiter/Glo reagent to entire plate and read using Luminescence Protocol in ViewLux.
Potency means the concentration at half of the fitted maximal effect.

Point of comparison: `COc1cc(C(O)c2nc(-c3cnn(C)c3)cs2)ccc1F` (stereo unspecified), “growth rescue (activation)” value 5.45%. Against it:
- COc1ccc(CNC(=O)CSc2nc3ccccc3nc2Cc2ccccc2)cc1 — lower, 0.505%
- C(=Nc1ccc(/C=C/c2ccnc3ccccc23)cc1)c1cc2c3c(c1)CCCN3CCC2 — lower, -1.08%
- O=C(COC(=O)c1ccccc1OCCOc1ccccc1)Nc1cccc(Br)c1 — lower, 1.98%
- COc1ccc(C(C)(NC(C)=O)c2nc(-c3ccc(S(C)(=O)=O)cc3)cs2)cc1 (stereo unspecified) — lower, 1.69%
- COc1ccc(C(C)(O)c2nc(-c3cc(F)cc(F)c3)cs2)cc1 (stereo unspecified) — higher, 11.4%
- CCOc1n[nH]c(-c2ccccc2)n1 — lower, -3.49%
- COc1ccc(N2CCN(S(=O)(=O)c3ccc(-c4coc(C)n4)cc3)CC2)cc1 — lower, 0.286%
- Cc1ccc2ccc3c(c2n1)NS(=O)(=O)c1ccccc1-3 — lower, 4.09%
- CC(=O)N1CCN(CC(=O)Nc2ccc(C)c(F)c2)CC1 — lower, -0.609%
- CCN1CCN(C(=O)C2(NC(=O)Nc3cccc(F)c3)CCCCC2)CC1 — lower, 1.94%
- CC1(C)CC(=O)c2cc(C(=O)NCc3ccccc3)c(=O)[nH]c2C1 — lower, -0.274%
- Oc1ccccc1-c1nc2ccc(Cl)cn2c1Nc1ccc2c(c1)OCCO2 — lower, -2.55%
- COCc1cccc(-c2csc(C(O)c3ccc(F)cc3)n2)c1 (stereo unspecified) — lower, 2.1%
- O=C(CCS(=O)(=O)c1ccc2c(c1)NC(=O)CO2)Nc1cccc(C(F)(F)F)c1 — lower, -5.78%
- COc1cc(OC)c(OC)cc1/C=C1\C=Cc2ccccc21 — lower, -1.18%
- CCC(=O)Nc1cccc(-c2nc3cc(C)ccc3o2)c1 — lower, -39%
- Cc1cccc(N(C)C(=O)CS(=O)(=O)c2cccc3nsnc23)c1 — lower, 0.638%
- O=C1O/C(=C\c2ccc(O)cc2)C(O)=C1c1ccc(O)cc1 — higher, 10.7%
- CCN(CC)c1nc(C#N)nc(OC)n1 — higher, 13.6%
- CN(C)c1ccc(C=Nc2ccc(/C=C/c3ccnc4ccccc34)cc2)cc1 — lower, -4.02%
- CCOC(=O)c1ccc(NC(=O)C2CCN(S(=O)(=O)c3ccc4c(c3)CCCC(=O)N4)CC2)cc1 — lower, 1.19%
- Cc1csc(NCC(=O)c2c[nH]c3ccccc23)n1 — lower, 0.59%
- COc1ccc(CC(=O)Nc2nnc3n2CCS3)cc1OC — lower, -5.8%
- C[N+]1(CC(=O)c2cccs2)CCOCC1 — lower, 2.54%
- CC(C)(C)c1ccc(C(=O)C[n+]2cccc3cc(Cl)ccc32)cc1 — lower, -0.379%
- CCOC(=O)c1c(-c2ccc(OC)cc2)oc2ccc(OCc3ccc(C(=O)OC)cc3)cc12 — lower, -1.02%
- CCN(CC)c1ccc(S(=O)(=O)N2CCCCC2)cc1NC(=O)C1=COCCO1 — lower, -5.82%
- O=C(CSc1ccccc1)Nc1cccc(S(=O)(=O)N2CCOCC2)c1 — lower, 2.94%
- Cc1ccc(CCNC(=O)c2ccc(CNS(=O)(=O)c3ccc(C)cc3)cc2)cc1 — lower, -7.23%
- Nc1ccc(/C=C/c2ccnc3ccccc23)c([N+](=O)[O-])c1 — lower, -0.106%
- CN(C)c1ccc(/C=N\Nc2ccc([N+](=O)[O-])cc2[N+](=O)[O-])cc1Cl — lower, -2.4%
- CSc1n[nH]c(-c2ccco2)n1 — lower, -0.537%
- Cc1ccc(C)c(NC(=S)NCC(c2cccnc2)N2CCOCC2)c1 (stereo unspecified) — lower, -8.26%
- Cc1ccc(C(CNC(=O)Nc2ccccc2)N2CCN(C)CC2)cc1 (stereo unspecified) — lower, -4.76%
- O=C(COC(=O)CSc1nnc(-c2ccc(Cl)cc2)o1)Nc1cc(Cl)cc(Cl)c1 — lower, 1.9%
- O=C(COc1ccccc1)Nc1nonc1NC(=O)COc1ccccc1 — lower, 1.28%
- CCCS(=O)(=O)Nc1cccc(-c2cn3ccsc3n2)c1 — lower, -11.7%
- CC1CCN(S(=O)(=O)c2ccc3c(c2)N(CC(=O)NCc2ccccc2Cl)C(=O)CO3)CC1 — lower, 0.592%
- CC(=O)c1ccc[n+](C(C)CCC(C)[n+]2cccc(C(C)=O)c2)c1 (stereo unspecified) — lower, -0.885%
- COc1cccc(C(=O)c2sc3nc(-c4ccccc4)cc(C(F)(F)F)c3c2N)c1 — higher, 11.7%
- CC(=O)c1c(Nc2ccccc2)sc(C(=O)c2ccccc2)c1C — higher, 8.19%
- CN(CCC#N)c1ccc(C=O)cc1 — lower, 1.26%
- Cc1[nH]c2ccccc2c1C(=O)C(=O)N(C)c1ccccc1 — lower, 3.32%
- CN1CC[C@H](c2c(O)cc(O)c3c(=O)cc(-c4ccccc4Cl)oc23)[C@H](O)C1 — lower, -8.77%
- COc1cc(C(CC(=O)NCCC(C)C)N2Cc3ccccc3C2=O)cc(OC)c1OC (stereo unspecified) — lower, -3.19%
- COc1ccc(/C=C/c2ccnc3ccccc23)cc1OC — lower, -1.22%
- C/C(=N\NC(=O)c1cccc([N+](=O)[O-])c1)c1cccnc1 — lower, -5.46%
- O=C(NC(=S)NC1CCS(=O)(=O)C1)c1cccc([N+](=O)[O-])c1 (stereo unspecified) — lower, -5.43%
- O=[N+]([O-])c1ccc(/C=C/c2ccc3cccnc3c2)cc1 — lower, -5.64%
- O=S(=O)(c1cccc(C(F)(F)F)c1)N1CCN(c2nc(-c3cccs3)nc3ccccc23)CC1 — lower, -1.28%
- CO[C@H]1O[C@@H]2O[C@@]3(C)CC[C@@H]4[C@@H](C)CC[C@@H]([C@H]1C)[C@@]24OO3 — lower, 0.951%
- CCOc1cc(C(=O)Nc2nnc3n2CCS3)cc(OCC)c1OCC — lower, 0.0761%
- COc1ccc(-c2ccc(CN3C(CC(C)C)C(=O)N(Cc4cn(CC5CCCCC5)nn4)CCS3(=O)=O)cc2)cn1 (stereo unspecified) — higher, 5.71%
- CC(=O)c1cccc(-c2ccc(CN3C(CC(C)C)C(=O)N(Cc4cn(CC5CCCCC5)nn4)CCS3(=O)=O)cc2)c1 (stereo unspecified) — lower, -12.8%

For `COc1ccc(C(C)(O)c2nc(-c3ccc(C)c(C)c3)cs2)cc1` (stereo unspecified), the Potency was 3.16 µM (active).
For `CCc1sc(C(=O)N2CCN(CC(=O)Nc3cccc(F)c3)CC2)cc1C`, the Potency was 25.1 µM (active).
For `COc1ccc(C(O)c2nc(-c3ccc4c(c3)OCO4)cs2)cc1` (stereo unspecified), the Potency was 22.4 µM (active).
With `CCN(CC)c1ccc(S(=O)(=O)N2CCOCC2)cc1NC(=O)CSc1cccc[n+]1[O-]` the Potency was 17.8 µM (active).
In the case of `Oc1ccc(N=Nc2nccs2)c(O)c1`, the Potency is reported as 2.24 µM (active).
For `Cc1ccc(NC(=O)NCC(c2cccnc2)N2CCOCC2)cc1` (stereo unspecified), the Potency was 5.62 µM (active).
For `O=C(COC(=O)c1ccc(Oc2ccccc2)cc1)Nc1nnc(-c2ccccc2)o1`, the Potency was 22.4 µM (active).
For `CN(C)c1ccnc2sc(C(=O)c3ccccc3)c(N)c12`, the Potency was 25.1 µM (active).
For `CC(C)CC(=O)NC(=S)NNC(=O)c1cccc([N+](=O)[O-])c1`, the Potency was 17.8 µM (active).
In the case of `CC(C)c1cccc(C(C)C)c1Nc1cn[nH]c1`, the Potency is reported as 3.98 µM (active).
With `CC(C)CC1C(=O)N(Cc2cn(CC3CCCCC3)nn2)CCS(=O)(=O)N1Cc1ccc(-c2ccc(Cl)cc2)cc1` (stereo unspecified) the Potency was 1.58 µM (active).
